Assay outcomes deposited in PubChem by National Center for Advancing Translational Sciences (NCATS).
IkB signaling: IkB Signaling; ABC-DLBCL IkBa-CBG/CBR dual luciferase ratio, 4 h; response scale: scaled: untreated 0%, proteasome inhibitor 100%; Potency, µM (highest dose often 57.1 µM), without a hit: at the highest dose IkBa stabilization activation; actives 0.04% (n = 110,000); AID 445, 2006; active means well fitted curve in the direction sought with a large enough effect in the signal ratio, not every such curve was filed as active; inconclusive means small, poorly fitted or top-dose-only effect, or a change in a side signal; the % refers to the signal ratio;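 further: the direction sought is a rising ratio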
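In this assay, an IκBα–CBG68 fusion accumulates when IKK-driven degradation is blocked; native CBR normalizes for cell number. OCI-Ly3 cells were treated 4 h with compound and doxycycline, then green and red light read after Chroma-Glo addition.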
p53ts 32C tox: qHTS Screen for Compounds that Selectively Target Cancer Cells with p53 Mutations: Cytotoxicity of p53ts Cells at the Permissive Temperature; H1299-p53A138V at 32C, ATP luminescence viability, 24 h; Potency, µM (titrated, usually from 46.1 µM), without a hit: at the highest dose activity change, negative = cytotoxicity, most hits filed as cytotoxic; actives 0.93% (n = 130,000); AID 924, 2007;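 further: 0% = DMSO and -100% = full killing by reference compound; nearly all actives have a fitted effect of over 55% in size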
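ATP-content luminescence (ATPlite) read-out after 24 h compound exposure at 32C in H1299-p53A138V cells (600/well). Tested up to 46 uM. Normalized to DMSO (0%) and 100 uM tamoxifen (100% killing); Hill-fit AC50.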
Imprint erasure: qHTS Assay for Compounds that Induce Erasure of Genomic Imprints | Potency, µM (highest dose often 60.7 µM), for inactives: at the highest dose activity change, positive = activation, hits mostly activators | mouse ES Peg3-LacZ reporter, beta-gal luminescence, 40 h | actives 0.02% (n = 110,000) | AID 1948, 2009
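Gelatin-coated wells received 300 freshly trypsinized female ES cells with a Peg3LacZ-Neo reporter on the maternal allele, then incubated 40 hours at 37C. BetaGlo was added for 5 minutes at room temperature before a single luminescence read.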
p53ts 39C kill: qHTS Screen for Compounds that Selectively Target Cancer Cells with p53 Mutations: Cytotoxicity of p53ts Cells at the Nonpermissive Temperature | Potency, µM (doses to about 46.1 µM), without a hit: top-dose activity change, negative = cell killing, hits mostly cytotoxic | H1299-p53A138V viability at 39C, ATP luminescence, 24 h | AID 902, 2007 | actives 1.5% (n = 130,000); further: on the % scale 0 is the no-effect control and ±100 the full control effect; nearly all actives have a fitted effect of over 55% in size
Starred values were filed as active, the others as inactive; [ ] = another dose, or the depositor's remark. Shown are actives, neighbours in structure and some others; about 1.8% of the full set was active somewhere. Unless noted, the call rests on the fitted dose curve; in most records, active means well fitted curve in the direction sought with a large enough effect; inconclusive means small, poorly fitted or top-dose-only effect, or another doubt; inactive means no such curve, though single readings can be large; an effect the other way counts as inactive or inconclusive. Potency means the concentration at half of the fitted maximal effect.

Screening Cc1ccc(S(=O)(=O)NCCSc2nnnn2-c2cc(C)ccc2C)cc1 returned IkB signaling -2.7%, p53ts 32C tox 5.2%, Imprint erasure -8.2% and p53ts 39C kill -2.9%.
`CCOc1ccc(-c2nc3ccccc3c(=O)o2)cc1` gave IkB signaling inconclusive, p53ts 32C tox 2.51µM*, Imprint erasure -35.6%[10.9 µM] and p53ts 39C kill 2.51µM*.
For CC1CCn2c(nc3cc(C(=O)NCCc4ccccc4)ccc32)C1 (configuration not stated) the results were IkB signaling -2.4%, p53ts 32C tox 15.8µM*, Imprint erasure -13.2%[10.9 µM] and p53ts 39C kill inconclusive.
For O=C(N/N=C/c1ccco1)c1cc(-c2ccccc2)n[nH]1 the results were p53ts 32C tox -0.1% and p53ts 39C kill 20.2%.
Screening COc1cc(OC)c(-c2cc(C(=O)NCc3ccc(F)cc3)c3c(-c4ccccc4)[nH]nc3n2)cc1OC returned IkB signaling 1.2%, p53ts 32C tox 8.91µM*, Imprint erasure 11.8%[10.9 µM] and p53ts 39C kill inconclusive.
COC(=O)c1c(NC(=O)COc2cc(C)ccc2C(C)C)sc2c1CCC(C)C2 (configuration not stated) was read as IkB signaling 0.0%, p53ts 32C tox 7.9%, Imprint erasure -5.4%[10.9 µM] and p53ts 39C kill 3.4%.
`Cc1ccc(-c2csc3ncnc(Sc4nnc(CN5CCCCCC5=O)o4)c23)cc1` gave IkB signaling inconclusive, p53ts 32C tox 25.1µM*, Imprint erasure -32.4% and p53ts 39C kill inconclusive.
Screening Cc1ccc(N2C(=O)c3ccccc3C2O)nc1 (configuration not stated) returned IkB signaling inconclusive, p53ts 32C tox 3.98µM*, Imprint erasure -92.9% and p53ts 39C kill 5.01µM*.
For CCN1C=CC(=C2C(=O)c3ccccc3C2=O)C=C1 the results were IkB signaling inconclusive, p53ts 32C tox 0.251µM*, Imprint erasure -93.9% and p53ts 39C kill 0.251µM*.
`CCOc1ccc(C(=O)Nc2ccc3oc(-c4cccc5ccccc45)nc3c2)cc1` gave IkB signaling 7.2%, p53ts 32C tox -23.0%, Imprint erasure -10.4%[10.9 µM] and p53ts 39C kill 10µM*.
Screening COc1ccc(C(OCCN2CCC[C@@H](C(=O)O)C2)(c2ccc(OC)cc2)c2ccc(OC)cc2)cc1 returned IkB signaling 0.3%, p53ts 32C tox 42.0%, Imprint erasure -6.3% and p53ts 39C kill 2.3%.
`CC(C)CC1NC(=O)C(CCCN)NC(=O)C(C(C)C)NC(=O)C2CCCN2C(=O)C(Cc2ccccc2)NC(=O)C(CC(C)C)NC(=O)C(CCCN)NC(=O)C(C(C)C)NC(=O)C2CCCN2C(=O)C(Cc2ccccc2)NC1=O` (configuration not stated) gave p53ts 32C tox -9.8%, Imprint erasure -29.6% and p53ts 39C kill 5.01µM*.
`CN(Cc1ccccc1)C(=O)Nc1ccc2c(c1)N(C)C(=O)c1ccccc1S2` gave IkB signaling -4.2%, p53ts 32C tox inconclusive, Imprint erasure -16.9%[10.9 µM] and p53ts 39C kill 12.6µM*.
Screening O=S(=O)(Nc1cccc(-c2ccc(N3CCCC3)nn2)c1)c1ccc(F)cc1F returned IkB signaling 0.9%, p53ts 32C tox -17.5%, Imprint erasure -10.6%[10.9 µM] and p53ts 39C kill 38.0%.
For CC1=C(c2ccc(C)c(C)c2)S(=O)(=O)N=C1N1CCC(C(=O)NCCc2ccc(Cl)cc2)CC1 the results were IkB signaling -0.4%, p53ts 32C tox inconclusive, Imprint erasure -2.1%[10.9 µM] and p53ts 39C kill 12.6µM*.
For Cc1ccc(-n2ncc3c(NCCCN(C)C)ncnc32)cc1Cl the results were IkB signaling 0.5%, p53ts 32C tox 25.8%, Imprint erasure -4.0%[10.9 µM] and p53ts 39C kill 15.8µM*.
Cc1cc(C)cc(NC(=O)CCC(=O)N2Cc3ccccc3Oc3ncccc32)c1 was read as IkB signaling inconclusive, p53ts 32C tox 7.7%, Imprint erasure 7.0%[10.9 µM] and p53ts 39C kill -15.0%.
COc1cccc(-c2cc(C(=O)N/N=C/c3ccccc3O)[nH]n2)c1 was read as p53ts 32C tox inconclusive and p53ts 39C kill 10µM*.
Cc1ccn2c(Nc3ccccc3C)c(-c3ccc(N4CCOCC4)cc3)nc2c1 was read as IkB signaling 7.1%, p53ts 32C tox 2.6%, Imprint erasure -11.3%[10.9 µM] and p53ts 39C kill -10.4%.
For CC(C)C(NS(=O)(=O)c1ccc2c(c1)OCCO2)C(=O)NCCc1ccccn1 (configuration not stated) the results were IkB signaling 0.1%, p53ts 32C tox 8.0%, Imprint erasure 2.4% and p53ts 39C kill 1.5%.
Screening O=C(NCCc1ccc(Cl)cc1)c1ccc2c(c1)nc1n2CCOC1 returned IkB signaling inconclusive, p53ts 32C tox -11.1%, Imprint erasure 19.8%[10.9 µM] and p53ts 39C kill -23.4%.
Screening CS(=O)(=O)c1ccc(Sc2nc3ccccc3s2)c([N+](=O)[O-])c1 returned p53ts 39C kill 22.4µM*.
CC(C)c1ccc(-c2noc(SCC(=O)N3CCCCC3)n2)cc1 was read as IkB signaling inconclusive, p53ts 32C tox 12.6µM*, Imprint erasure -4.5%[10.9 µM] and p53ts 39C kill 15.8µM*.
Screening CC(C)c1ccc(-c2noc(SCC(=O)N(C)c3ccc(F)cc3)n2)cc1 returned IkB signaling 4.2%, p53ts 32C tox 0.7%, Imprint erasure -16.7%[10.9 µM] and p53ts 39C kill -16.8%.
For C=C(CC1([C@@H](NP(=O)(c2ccccc2)c2ccccc2)[C@H]2C[C@@H]2CCCC)CC1)c1ccccc1 the results were p53ts 32C tox 7.7%, Imprint erasure -32.7% and p53ts 39C kill 25.1µM*.
Screening COc1cccc2sc(Nc3nnc(-c4ccccc4Cl)o3)nc12 returned IkB signaling inconclusive, p53ts 32C tox inconclusive, Imprint erasure -49.2% and p53ts 39C kill 12.6µM*.
For Cc1ccc(-c2cc(C(=O)Nc3c(C(=O)c4ccccc4)oc4ccccc34)no2)cc1F the results were IkB signaling inconclusive, p53ts 32C tox 18.6%, Imprint erasure 4.0%[10.9 µM] and p53ts 39C kill -17.8%.
`Cc1ccc(O)c(NC(=O)c2noc3c2CCCCC3)c1` gave IkB signaling 9.0%, p53ts 32C tox 12.6µM*, Imprint erasure -34.7%[10.9 µM] and p53ts 39C kill inconclusive.
`Cn1ccc2cc(S(=O)(=O)N3CCCC(C(=O)NCc4ccccc4)C3)ccc21` (configuration not stated) gave IkB signaling inconclusive, p53ts 32C tox -0.3%, Imprint erasure -2.3%[10.9 µM] and p53ts 39C kill -10.2%.
`O=C(Nc1ccc2nc(-c3ccco3)[nH]c2c1)c1ccco1` gave IkB signaling 2.8%, p53ts 32C tox 7.94µM*, Imprint erasure -40.9% and p53ts 39C kill 15.8µM*.
For O=C(Nc1cccc(NC(=O)c2cccs2)c1)c1ccco1 the results were IkB signaling 13.8%, p53ts 32C tox -2.2%, Imprint erasure -20.8% and p53ts 39C kill -1.2%.
